This passage reports outcome and fluorescence, % of fluorescent control results from PubChem BioAssay (Tox21).

A number with no mark means an inactive call. The source made the active and inactive calls. Calls come from the whole dose curve; as a rule, active = well fitted curve in the direction sought with a large enough effect in the repeat runs; inconclusive = weak or mixed curves; inactive = flat fitted curve, though single readings scatter.
% is set by controls: 0 for no effect and ±100 for the full control effect.

The test is described as follows: qHTS assay to test for compound auto fluorescence at 460 nm (blue) in HepG2 cell free culture (AID 720685). The conditions noted are these: Cell-free culture medium, blue autofluorescence 405/460 nm; series mostly up to 91.3 µM. The gist of the method:
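Compound (23 nL) or DMSO pinned into cell-free MEM with 10% FBS; blue fluorescence read at 405/460 nm excitation/emission, expressed as auto-fluorescence equivalency to triamterene.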
On to `COc1ccc(C=O)cc1O`, for which the call was inactive.

Regarding `CCC1(c2cccc(O)c2)CCCCN(C)C1` (centres undefined), the fluorescence, % of fluorescent control is 0.002% [at 18.6 µM].

As to `Oc1ccc(Cc2ccc(O)cc2)cc1`, the call was inactive.

With `ClCOCCl`, the molecule was classed as inactive.

On to `[O-][Br+2]([O-])O`, for which the outcome was inactive.

As to `O=P(O)(O)CN(CP(=O)(O)O)CP(=O)(O)O`, the fluorescence, % of fluorescent control was -0.13% [at 18.6 µM].

Take `ClC1=C(Cl)C2(Cl)C(CBr)CC1(Cl)C2(Cl)Cl` (centres undefined): the molecule was classed as inactive.

Take `COc1cc(CCN)cc(OC)c1OC`: the result was inactive.

As to `N#CN`, the call was inactive.

Consider `CCCC(C)(COC(N)=O)COC(N)=O`, for which the molecule was called inactive.

`C=C1CC[C@@]2(O)[C@H]3Cc4ccc(O)c5c4[C@@]2(CCN3CC2CC2)[C@H]1O5`: the call was inactive.

Regarding `COc1cccc([C@@]2(O)CCCC[C@@H]2CN(C)C)c1`, the molecule was called inactive.

Take `CC[C@H](O)C(C[C@H](C)N(C)C)(c1ccccc1)c1ccccc1`: the result was inactive.

With `CCOC(=O)Nc1cccc(OC(=O)Nc2ccccc2)c1`, the molecule was classed as inactive.
